Laboratory results reported in the OligoGym collection.

Each sequence was assayed against BBS5 (assay: pooled miR-30 sensor sort-seq; sequence = guide strand). Details: shRNA.
Also: reference of the scale not given here.

Sequence | sensor-assay potency score (higher = more potent)
TTTATCATATACATGTTCTTGT | 0.705
AAATTTTGAATCTCTAATCTTT | -0.135
TTCGACTGTCAGAGCTTCGAGC | -0.723
TTAGTATATAGAGAGCTTCAGT | -0.624
TTCTACATCATCTTGAATTTGT | -0.245
TAAATATAAATTCAAAACGAGT | -1.56
TTAGAGTTAGCAGTCCTTGTTG | -0.252
AACATATCCACCACTCTGCTGA | -0.129
TTTTATCATATACATGTTCTTG | -0.69
TTTCCTTAACTGATTCTTGTAG | -0.239
TTGAATTTGTTCGACTGTCAGA | -0.412
TATCATATACATGTTCTTGTGG | -0.0827

What follows are sequences tested against BCAR3 in the same assay as above. Details: shRNA.

Sequence | sensor-assay potency score (higher = more potent)
TTGAATTTCTCATATCTCTCTG | 0.778
TCGCATTTGAAATTCAGTCTTG | -0.471
TCTGATTGACTTGTGCACCTTT | 0.95
TTGGTGAACAGTTCTTTTGCAC | 0.174
TTTTCTAACCTTGTGATCTGTG | -0.0388
TTGACTTGTGCACCTTTGCTGC | -0.561
TAGGAAGTCACCATCTCGCTGC | 0.641
TTGAGGAACGGCACCTTGCAGG | -0.594
TTGCACGTTTCAACATTGCTGT | -0.296
TGAATTTCTCATATCTCTCTGT | 0.413
TTGAGGGACAAGGCTCTTCTGT | -0.76
TAACCTTGTGATCTGTGGCATT | -0.946
